This is an account of results in PubChem BioAssay (Tox21).

Experiment [1] is described as follows: cAMP Responsive Elements (CRE) small molecule antagonists, cell-based qHTS assay: qHTS cell viability counter screen (AID 2060913). Also: nearly all actives have a fitted effect of over 40% in size. The gist of the method: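 CRE-bla HEK293T cells (2,000/well, 18 h) given compound plus NKH477 0.25 uM final for 3 h at 37C; viability counter-screen by CellTiter-Glo luminescence in same wells after 30 min.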
In general terms: In qHTS, concentration-response curves come from the screen itself.

A short description of experiment [2]: cAMP Responsive Elements (CRE) small molecule agonists, cell-based qHTS assay: qHTS cell viability counter screen (AID 2060914). Also: nearly all actives have a fitted effect of over 50% in size. The gist of the method: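 Cytotoxicity was measured as ATP luminescence (CellTiter-Glo, 30 min at room temperature) in the same wells as the CRE-bla FRET read-out. HEK293T CRE-bla cells had 3 h compound exposure at 37C/5% CO2.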

Records with an inconclusive call do not appear. A number with no mark means an inactive call. The source made the active and inactive calls. Calls follow the shape of the dose curve; as a rule, active = well fitted cell-killing curve with a large enough effect in the repeat runs; inconclusive = weak or mixed curves, or effect the other way; inactive = flat fitted curve, though single readings scatter.
% is scaled to controls: 0 for no effect and ±100 for the full control effect; potency is read from the fitted curve at half-maximal effect.

Turning to `COS(=O)(=O)O`, the Potency result in experiment [1] and in experiment [2] was “inactive” each time.
Regarding `CCCCCCCCCC(=O)OCC`, the Potency result in experiment [1] and in experiment [2] was “inactive” in each case.
As for `CCCCCC(CC)OC(=O)CCCOc1ccc(Cl)cc1Cl` (centres undefined), the Potency entry in experiment [1] and in experiment [2] was “inactive” throughout.
In the case of `CC(C)=CC=O`, the Potency entry in experiment [1] and in experiment [2] was “inactive” each time.
On to `C=CC(=O)OCCCl`, for which the Potency result in experiment [1] and in experiment [2] was “inactive” in each case.
`CNCC(O)c1ccc(O)c(O)c1` (centres undefined): the Potency entry in experiment [1] and in experiment [2] was “inactive” each time.
For `Cc1ccc2ncccc2c1`, the Potency entry in experiment [1] was “inactive”. In addition, the Potency in experiment [2] was 54.5 µM (active).
For `CC1=C(O)C(=O)OC1C` (centres undefined), the Potency entry in experiment [1] and in experiment [2] was “inactive” in each case.
For the molecule `O=C(OCCN1CCOCC1)c1cccnc1Nc1cccc(C(F)(F)F)c1`, the Potency result in experiment [1] and in experiment [2] was “inactive” each time.
For the molecule `COC(=O)CCCCC(=O)OC`, the Potency entry in experiment [1] and in experiment [2] was “inactive” each time.
As to `CNCc1cc(F)ccc1Oc1ccc(Cl)c(Cl)c1`, the Potency result in experiment [1] and in experiment [2] was “inactive” throughout.
As to `Cc1ccc(O)c(C(=O)c2ccccc2)c1`, the Potency result in experiment [1] and in experiment [2] was “inactive” throughout.
As for `CCCC(=O)OCCC(C)C`, the Potency result in experiment [1] and in experiment [2] was “inactive” each time.
As for `CC(C)OC(=O)C(C)N(C(=O)c1ccccc1)c1ccc(F)c(Cl)c1` (centres undefined), the Potency entry in experiment [1] and in experiment [2] was “inactive” throughout.
In the case of `OC(C#CCN1CCCC1)(c1ccccc1)c1ccccc1`, the Potency entry in experiment [1] and in experiment [2] was “inactive” each time.
On to `Cc1cccc(N)n1`, for which the Potency result in experiment [1] and in experiment [2] was “inactive” each time.
Turning to `C=CN1CCCC1=O`, the Potency result in experiment [1] and in experiment [2] was “inactive” each time.
For the molecule `CC(C)C(O)(c1ccc(OC(F)(F)F)cc1)c1cncnc1` (centres undefined), the Potency entry in experiment [1] and in experiment [2] was “inactive” in each case.
Take `CCOC(=O)C(C)C(C)=O` (centres undefined): the Potency entry in experiment [1] and in experiment [2] was “inactive” throughout.
With `[Cl][Eu]([Cl])[Cl]`, the Potency entry in experiment [1] and in experiment [2] was “inactive” each time.
In the case of `c1ccc2c(c1)ccc1ccccc12`, the Potency result in experiment [1] and in experiment [2] was “inactive” in each case.
As for `C=CC/C=C/C/C=C/C/C=C/C`, the Potency result in experiment [1] and in experiment [2] was “inactive” throughout.
Consider `CCOC(=O)Nc1ccc2c(c1)N(C(=O)CCN1CCOCC1)c1ccccc1S2`, for which the Potency result in experiment [1] and in experiment [2] was “inactive” each time.
Take `CC(C)c1ccc(C(=O)N=C(N)N)cc1S(C)(=O)=O`: the Potency entry in experiment [1] and in experiment [2] was “inactive” throughout.
`CCOC(=O)C1CC(=O)C(=C(O)C2CC2)C(=O)C1` (centres undefined): the Potency entry in experiment [1] and in experiment [2] was “inactive” throughout.
Take `CCCCOC(=O)c1ccc(O)cc1`: the Potency result in experiment [1] and in experiment [2] was “inactive” throughout.
`O=C(O)CONC(=O)c1ccccc1`: the Potency result in experiment [1] and in experiment [2] was “inactive” throughout.
Regarding `CN1C(=O)N(c2ccccc2Br)Cc2cnc(Nc3ccc4c(c3)OCC(CO)O4)nc21` (centres undefined), the Potency result in experiment [1] and in experiment [2] was “inactive” each time.
As to `CCC(OCCCOC)OC(C)=O` (centres undefined), the Potency entry in experiment [1] and in experiment [2] was “inactive” in each case.
For `CC(C)CCOCCC(C)C`, the Potency entry in experiment [1] and in experiment [2] was “inactive” each time.
As for `O=C(O)c1ccc(CO)o1`, the Potency entry in experiment [1] and in experiment [2] was “inactive” in each case.
Consider `C=C(C)C(=O)OCC(O)COc1ccc(C(C)(C)c2ccc(OCC(O)COC(=O)C(=C)C)cc2)cc1` (centres undefined), for which the Potency in experiment [1] and in experiment [2] was 61.1 µM (active) in each case.
On to `CCC1(c2ccccc2)C(=O)NCNC1=O`, for which the Potency entry in experiment [1] and in experiment [2] was “inactive” throughout.
`O=C(O)c1ccc(C(=O)O)cc1`: the Potency result in experiment [1] and in experiment [2] was “inactive” each time.
Consider `CC[N+](C)(C)c1cccc(O)c1`, for which the Potency result in experiment [1] and in experiment [2] was “inactive” each time.
Turning to `CN(C)C/C=C(/c1ccc(Br)cc1)c1cccnc1`, the Potency result in experiment [1] and in experiment [2] was “inactive” throughout.
Take `N[C@@H](Cc1cc(I)c(Oc2ccc(O)c(I)c2)c(I)c1)C(=O)O`: the Potency result in experiment [1] and in experiment [2] was “inactive” throughout.
`Cc1cc(C)cc(OCC2CNC(=O)O2)c1` (centres undefined): the Potency result in experiment [1] and in experiment [2] was “inactive” throughout.
For `Cc1cccnc1`, the Potency entry in experiment [1] and in experiment [2] was “inactive” in each case.
`CC(C)(c1ccc(O)cc1)c1ccc(O)cc1`: the Potency entry in experiment [1] and in experiment [2] was “inactive” each time.
Take `CCCCCCCC/C=C\CCCCCCCC(=O)NCc1ccc(O)c(OC)c1`: the Potency result in experiment [1] and in experiment [2] was “inactive” each time.
`CCCCC(CC)COS(=O)(=O)O` (centres undefined): the Potency result in experiment [1] and in experiment [2] was “inactive” throughout.
In the case of `Brc1c2ccccc2c(Br)c2ccccc12`, in experiment [1], the viability change, negative = cytotoxic was -0.61% [at 8.39 µM]. In addition, in experiment [2], the activity change, negative = cytotoxicity is -1.97% [at 8.39 µM].
For `CC(C)(C)NCC(O)COc1cccc2c1CCC(=O)N2` (centres undefined), the Potency entry in experiment [1] and in experiment [2] was “inactive” each time.
In the case of `O=CC1CC=CCC1` (centres undefined), the Potency entry in experiment [1] and in experiment [2] was “inactive” throughout.
As to `Cc1nc2n(c(=O)c1CCN1CCC(c3noc4cc(F)ccc34)CC1)CCCC2`, the Potency entry in experiment [1] and in experiment [2] was “inactive” each time.
As to `NCCC(O)(P(=O)(O)O)P(=O)(O)O`, the Potency entry in experiment [1] and in experiment [2] was “inactive” in each case.
As for `Nc1ccc(S(=O)(=O)Nc2ccccc2)cc1`, the Potency entry in experiment [1] and in experiment [2] was “inactive” in each case.
`CC(C)(C)NCC(O)c1ccc(O)c(CO)c1` (centres undefined): the Potency entry in experiment [1] and in experiment [2] was “inactive” in each case.
`[K+]`: the Potency result in experiment [1] and in experiment [2] was “inactive” throughout.
As to `C#C[C@]1(O)CC[C@H]2[C@@H]3CCC4=Cc5oncc5C[C@]4(C)[C@H]3CC[C@@]21C`, the Potency entry in experiment [1] and in experiment [2] was “inactive” each time.
On to `Cc1ccc(C)c([N+](=O)[O-])c1`, for which the Potency result in experiment [1] and in experiment [2] was “inactive” each time.
Regarding `CN1CCCC1=O`, the Potency entry in experiment [1] and in experiment [2] was “inactive” in each case.
`C=CC(C)(CCC=C(C)C)OC(=O)CC` (centres undefined): the Potency result in experiment [1] and in experiment [2] was “inactive” each time.
For `CCCC/C=C/C=C\C=O`, the Potency entry in experiment [1] and in experiment [2] was “inactive” throughout.
For `C1CCCCC1`, the Potency entry in experiment [1] and in experiment [2] was “inactive” each time.
With `COCc1nnc(-c2ccc[n+]([O-])c2)n1-c1c(Cl)c(Cl)cc2[nH]c(=O)c(=O)[nH]c12`, the Potency result in experiment [1] and in experiment [2] was “inactive” in each case.
